# PubChem BioAssay AID652154 (Broad Institute, 2013)
# Screen size: about 360,000 compounds; about 4,200 (1.2%) were called active.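 How the source made its calls: active means mean replicate inhibition at least 60% with every replicate also reaching 60%; inconclusive means only one of the two criteria is met; inactive means mean below 60% and not all replicates reaching 60%.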 This excerpt belongs to a sample that is enriched for actives.
# Assay: inhibitors of PAX8-driven TPO luciferase reporter, primary screen, RMG-I cells, single concentration (AID 652154);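 further: luciferase light reporting Pax8 driven TPO promoter activity; plate controls were median of neutral control wells for no effect and mitoxantrone controls for full effect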
# Conditions: SteadyGlo, 24 h, at 12.6 µM, hits give high values
row,SMILES,inhibition
1,C[C@@H]1CN([C@@H](C)CO)S(=O)(=O)c2ccc(C#CCN(C)C)cc2O[C@@H]1CN(C)S(=O)(=O)c1cccc(F)c1,-15.8% (inactive)
2,CCNC(=O)C[C@H]1CC[C@@H]2[C@H](COC[C@H](O)CN2S(=O)(=O)c2ccc(Oc3ccccc3)cc2)O1,-12.7% (inactive)
3,Cc1ccc(S(=O)(=O)Nc2ccc3c(c2)C(=O)N([C@H](C)CO)C[C@@H](C)[C@H](CN(C)Cc2ccccc2)OCCCC[C@H](C)O3)cc1,45.2% (inactive)
4,C[C@@H]1CCCCO[C@H](CN(C)C(=O)C2CCCCC2)[C@@H](C)CN([C@@H](C)CO)C(=O)c2cc(NC(=O)Nc3ccccc3)ccc2O1,80.3% (active)
5,C[C@H]1CN([C@@H](C)CO)C(=O)c2ccccc2-c2ccccc2CO[C@H]1CN(C)S(=O)(=O)c1ccccc1C#N,-18.2% (inactive)
6,CC(C)NC(=O)N1C[C@@H]2[C@H](c3ccccc31)[C@H](CO)N2C(=O)c1ccccn1,-13.7% (inactive)
7,Cc1ccc(S(=O)(=O)Nc2ccc3c(c2)C(=O)N([C@@H](C)CO)C[C@@H](C)[C@H](CN(C)C(=O)Nc2cccc4ccccc24)OCCCC[C@H](C)O3)cc1,22.8% (inactive)
8,COc1ccc(/C=C/C(=O)OCC(=O)NCc2cccs2)cc1OC,72.7% (active)
9,COCCSc1nnc(NC(=O)CCS(=O)(=O)Cc2ccccc2)s1,65.7% (active)
10,Cc1oc2c(c1C(=O)N1CCOCC1)C(=O)c1ccccc1C2=O,83.3% (active)
11,Cc1sc2ccccc2c1CNC[C@H]1O[C@@H](n2ccc(=O)[nH]c2=O)[C@H](O)[C@@H]1O,3.61% (inactive)
12,O=C(CN1CCOCC1)N1CCCCN2[C@@H](CO)[C@H](c3ccc(/C=C/c4ccccc4)cc3)[C@@H]2C1,-11.5% (inactive)
13,C[C@@H]1CN([C@H](C)CO)C(=O)CCCn2cc(nn2)CO[C@@H]1CN(C)C(=O)Nc1ccc2c(c1)OCO2,-4.65% (inactive)
14,Cn1cnc(CCNC(=O)[C@H]2[C@H](CO)[C@H]3Cn4c(cccc4=O)[C@H]3N2C(=O)Nc2ccccc2)c1,-6.72% (inactive)
15,C[C@H](CO)N1C[C@H](C)[C@H](CN(C)Cc2ccc(Oc3ccccc3)cc2)Oc2c(NC(=O)CCCCCC(=O)Nc3ccccc3N)cccc2C1=O,9.67% (inactive)
16,COc1ccccc1NC(=O)N1CCCCN2[C@@H](CO)[C@@H](c3ccc(C#Cc4ccccc4)cc3)[C@@H]2C1,109% (active)
17,C[C@@H]1CN([C@H](C)CO)S(=O)(=O)c2ccc(C#CC3(O)CCCC3)cc2O[C@@H]1CN(C)C(=O)c1cccnc1,-6.88% (inactive)
18,COC(=O)/C=C\C(=O)Nc1cccc([N+](=O)[O-])c1,87.5% (active)
19,O=C(C[C@@H]1CC[C@H]2[C@@H](COC[C@@H](O)CN2C(=O)c2ccc3c(c2)OCO3)O1)NC1CCCC1,-8.12% (inactive)
20,COc1ccc(S(=O)(=O)Nc2ccc3c(c2)C(=O)N([C@@H](C)CO)C[C@H](C)[C@H](CN(C)Cc2ccc(C(F)(F)F)cc2)OCCCC[C@@H](C)O3)cc1,94.8% (active)
21,COc1ccc(NC(=O)N(C)C[C@@H]2OCCCC[C@@H](C)Oc3ccc(NS(=O)(=O)c4ccc(Cl)cc4)cc3C(=O)N([C@H](C)CO)C[C@H]2C)cc1,63.7% (active)
22,O=C(CN1C(=O)c2ccccc2S1(=O)=O)N1CCc2ccccc21,90.5% (active)

row,SMILES,inhibition
1,COc1ccc(-c2csc3ncnc(N4CCN(S(=O)(=O)c5ccccc5C#N)CC4)c23)cc1,9.25% (inactive)
2,CC(=O)c1ccc(S(=O)(=O)NCc2nnnn2-c2ccccc2)cc1,3.71% (inactive)
3,C[C@@H]1CCCCO[C@H](CN(C)Cc2ccc(Cl)c(Cl)c2)[C@@H](C)CN([C@@H](C)CO)C(=O)c2cc(NC(=O)Nc3ccccc3)ccc2O1,93.9% (active)
4,CCCC#Cc1ccc([C@H]2[C@@H](CO)N3CCCCN(S(=O)(=O)CC)C[C@H]23)cc1,6.07% (inactive)
5,COc1ccc(S(=O)(=O)N(C)C[C@@H]2OCCCC[C@@H](C)Oc3ccc(NS(=O)(=O)c4ccccc4)cc3C(=O)N([C@@H](C)CO)C[C@H]2C)cc1,19.7% (inactive)
6,CCOC(=O)Nc1ccc2c(c1)N(C(=O)CN1CCN3CCCC3C1)c1ccccc1CC2 (stereo unspecified),-14.6% (inactive)
7,O=C(CCCCCn1c(=S)[nH]c2cc3c(cc2c1=O)OCO3)N1CCN(c2ccc(F)cc2)CC1,3.47% (inactive)
8,CCNC(=O)Nc1ccc2c(c1)C(=O)N(C)[C@H]1CC[C@@H](CC(=O)N[C@H](C)c3ccccc3)O[C@@H]1CO2,-19% (inactive)
9,C[C@@H]1CCCCO[C@H](CN(C)Cc2ccncc2)[C@@H](C)CN([C@H](C)CO)C(=O)c2cc(NC(=O)CCCN(C)C)ccc2O1,-4.23% (inactive)
10,C[C@@H]1CN([C@H](C)CO)C(=O)c2cc(N(C)C)ccc2O[C@@H](C)CCCCO[C@@H]1CN(C)C(=O)CCCN(C)C,-0.0835% (inactive)
11,O=C(Cc1ccccc1)N1CC2(C1)[C@H](c1ccccc1)[C@@H](CO)N2C(=O)c1cccnc1,-7.25% (inactive)
12,C[C@H](CO)N1C[C@H](C)[C@@H](CN(C)C)OCCCC[C@H](C)Oc2ccc(NC(=O)C3CCCCC3)cc2C1=O,-11.4% (inactive)
13,COc1ccccc1-n1c(SCC(=O)Nc2cccc(C(=O)O)c2)nnc1-c1ccccc1O,19% (inactive)
14,C[C@@H]1CCCCO[C@@H](CN(C)Cc2ccccc2)[C@H](C)CN([C@H](C)CO)C(=O)c2cc(NC(=O)Nc3cccc4ccccc34)ccc2O1,73.4% (active)
15,COc1cc(OC)cc(C(=O)N[C@H](C(=O)NNC(=O)c2ccc(Br)cc2)C(C)C)c1,18.6% (inactive)
16,C[C@@H]1CCCCO[C@@H](CN(C)Cc2ccc3c(c2)OCO3)[C@@H](C)CN([C@@H](C)CO)C(=O)c2cc(NC(=O)Nc3ccccc3)ccc2O1,-0.474% (inactive)
17,C[C@@H]1CCCCO[C@@H](CN(C)Cc2ccc(Cl)c(Cl)c2)[C@H](C)CN([C@@H](C)CO)C(=O)c2cc(NS(C)(=O)=O)ccc2O1,6.58% (inactive)
18,COc1ccccc1C#Cc1ccc2c(c1)O[C@@H](CN(C)Cc1cncnc1)[C@H](C)CN([C@@H](C)CO)S2(=O)=O,74.3% (active)
19,Cc1ccc(S(=O)(=O)Nc2cccc3c2O[C@H](CN(C)CC2CCCCC2)[C@H](C)CN([C@H](C)CO)C3=O)cc1,-4.8% (inactive)
20,COCC#Cc1ccc2c(c1)O[C@@H](CN(C)Cc1cccnc1)[C@@H](C)CN([C@H](C)CO)S2(=O)=O,-14.2% (inactive)
21,CCS(=O)(=O)Nc1ccc2c(c1)C(=O)N(C)[C@@H]1CC[C@@H](CC(=O)NC)O[C@H]1CO2,-18% (inactive)
22,O=C(C[C@H]1CC[C@@H]2[C@H](COC[C@H](O)CN2S(=O)(=O)c2ccc(Cl)cc2)O1)N[C@@H]1CCN(Cc2ccccc2)C1,32.3% (inactive)

row,SMILES,inhibition
1,CCC(=O)Nc1ccc2c(c1)OC[C@H](C)N(CC1CCOCC1)C[C@@H](C)[C@@H](OC)CN(C)C2=O,6.07% (inactive)
2,OC[C@@H]1CN(Cc2ccc(-c3ccccc3)cc2)C[C@H](n2cnc3c(NC4CCCC4)ncnc32)O1,64.7% (active)
3,CCCNC(=O)N1C[C@@H](C)[C@@H](OC)CN(C)C(=O)c2ccc(NC(=O)CCC)cc2OC[C@H]1C,1.97% (inactive)
4,CC(C)Cc1nnc(NC(=O)CCc2ccccc2)s1,-22.6% (inactive)
5,COc1ccc(NC(=O)Nc2ccc3c(c2)[C@@H]2C[C@H](CC(=O)N[C@@H](C)c4ccccc4)O[C@@H](CO)[C@@H]2O3)cc1,-20.1% (inactive)
6,COc1ccc(CNC(=O)CCCn2nc(C)c([N+](=O)[O-])c2C)cc1,2.46% (inactive)
7,O=c1ccn([C@@H]2O[C@H](CNS(=O)(=O)c3cc4ccccc4s3)[C@@H](O)[C@H]2O)c(=O)[nH]1,78.9% (active)
8,O=C(C[C@H]1CC[C@@H]2[C@H](COC[C@H](O)CN2C(=O)c2ccc3c(c2)OCO3)O1)NC1CCC1,-16.6% (inactive)
9,Cn1cnc(CCNC(=O)C[C@H]2CC[C@H]3[C@@H](COC[C@@H](O)CN3C(=O)Nc3ccc(C(F)(F)F)cc3)O2)c1,-9.72% (inactive)
10,C[C@H](NC(=O)C[C@@H]1CC[C@@H](NC(=O)Cc2ccccn2)[C@@H](CO)O1)c1ccccc1,26% (inactive)
11,CCN(CC)C(=O)C1=C(C)N(Cc2ccc(OC)cc2)C(=O)C(CC(=O)NCCCCc2ccccc2)C1 (stereo unspecified),8.41% (inactive)
12,Cc1ccccc1-c1ccc([C@@H]2[C@H](CO)N3CCCCN(S(=O)(=O)c4ccc(F)cc4)C[C@@H]23)cc1,-34.4% (inactive)
13,CCc1cccc(NC(=O)O[C@H]2[C@H](OC(=O)Nc3ccccc3-c3ccccc3)[C@H](OC(=O)Nc3ccccc3-c3ccccc3)[C@@H](OC)O[C@@H]2CO)c1,43.4% (inactive)
14,C[C@@H]1CN([C@@H](C)CO)C(=O)c2cc(NC(=O)Nc3cccc4ccccc34)ccc2O[C@@H](C)CCCCO[C@H]1CN(C)Cc1ccccc1,-1.82% (inactive)
15,O=C(C[C@H]1CC[C@@H](NC(=O)Nc2ccc(C(F)(F)F)cc2)[C@H](CO)O1)NCc1cc(F)cc(F)c1,-5.75% (inactive)
16,COc1ccc(C#Cc2ccc3c(c2)[C@]2(C(=O)N3)[C@H](c3ccccc3OCCO)N3[C@H](c4ccccc4)[C@H](c4ccccc4)OC(=O)[C@H]3[C@@H]2C(=O)N2CCCCCCC2)cc1,0.581% (inactive)
17,CN(C)C(=O)[C@H]1[C@H](CO)[C@H]2Cn3c(ccc(-c4ccc(F)cc4)c3=O)[C@H]2N1C(=O)c1ccccn1,-7.59% (inactive)
18,CCC(=O)Nc1ccc2c(c1)OC[C@@H](C)N(Cc1ccccc1OC)C[C@H](C)[C@H](OC)CN(C)C2=O,-6.79% (inactive)
19,COc1cccc(CNC(=O)c2nnn(CC(=O)Nc3cc(C)ccc3C)c2N)c1,5.68% (inactive)
20,COc1cccc(CN(C)C[C@H]2OCc3ccccc3-c3c(n(C)c4ccccc34)C(=O)N([C@@H](C)CO)C[C@@H]2C)c1,11% (inactive)
21,CC1CCCCC1NC(=O)/C(C#N)=C/C=C/c1ccccc1[N+](=O)[O-] (stereo unspecified),91.1% (active)
22,CC(C)NC(=O)Nc1ccc2c(c1)C(=O)N([C@@H](C)CO)C[C@@H](C)[C@@H](CN(C)C(=O)Nc1ccc(C(F)(F)F)cc1)OCCCC[C@H](C)O2,-21.5% (inactive)
